Measurements from ChEMBL document CHEMBL3988442, “University of Dundee, Small-Polar-MMV Screening Library” (2021).
Hit rate of the full screen: of about 69,000 compounds, about 950 (1.4%) showed an effect of 50% or more. The entries come from a sample that favours strong results as a whole.

Each compound was assayed on Mycobacterium tuberculosis (assay: Cornell M. t heat shock assay; note: in the data most compounds retested in dose-response had high values).
Format: functional, organism-based
Design: dose or concentration left out as unconfirmed
In the case of `CC(c1cccc(Cl)c1)N(C)CCS(=O)(=O)CCC(N)=O` (stereo unspecified), the “Percent Effect” value was 31.14%. In the case of `CCN1CCN(C)C(=O)C12CCN(C(=O)Cc1ccccn1)CC2.O=C(O)C(F)(F)F`, the “Percent Effect” value was 3.493%. With `O=C(c1cccnc1Oc1ccc(Cl)cc1)N1CC[C@@H](O)C1` the “Percent Effect” value was 54.07%. `CN(C)C[C@@H]1CN(C2CCN(c3ccc(Cl)cc3)CC2)C[C@@H]1CO` was tested, and the “Percent Effect” value was 39.93%. For `CS(=O)(=O)N1CCC2(CC1)COC(COc1ccccn1)C2.O=C(O)C(F)(F)F` (stereo unspecified), the “Percent Effect” value was -12.81%. `CC[C@@H]1N(Cc2ccncc2)CCC[C@]12CCC(=O)N2CCOC.O=C(O)C(F)(F)F.O=C(O)C(F)(F)F` was tested, and the “Percent Effect” value was -19.31%. In the case of `N#Cc1cccc(CN2CCn3cc(Cn4cccn4)nc3C2)c1.O=C(O)C(F)(F)F.O=C(O)C(F)(F)F`, the “Percent Effect” value was -31.57%. With `Cc1nc(-c2ccc(CNS(=O)(=O)N(C)C)cc2)ccc1C(N)=O` the “Percent Effect” value was 10.37%. For `O=C(NCc1ccccn1)[C@H]1COC[C@H]2CN(C3CCCC3)C[C@H]21.O=C(O)C(F)(F)F.O=C(O)C(F)(F)F`, the “Percent Effect” value was -26.6%. `c1ccc(-c2cnc(CN3CCCC3Cn3cccn3)o2)cc1` (stereo unspecified) was tested, and the “Percent Effect” value was 7.104%. `COc1cc(COCC2CCN(Cc3cccnc3)CC2)cc(OC)c1.O=C(O)C(=O)O` was tested, and the “Percent Effect” value was -22.42%. `CCCc1nc(CNC(=O)Cc2csc(C)n2)cs1` was tested, and the “Percent Effect” value was 8.263%. `CC(C)N1CCC2(C=C(C(=O)NC3CC3)c3ccccc32)CC1.O=C(O)C(F)(F)F` was tested, and the “Percent Effect” value was -2.25%. `COc1ccc(CN(C)[C@@H]2COC[C@H]2c2ccc(F)cc2)cc1.O=C(O)CC(O)(CC(=O)O)C(=O)O` was tested, and the “Percent Effect” value was -8.721%. In the case of `Cl.O=C(c1ccnc(C2CCNCC2)c1)N1CCCOCC1`, the “Percent Effect” value was -3.625%. In the case of `O=C(O)C(F)(F)F.O=C1Nc2ccccc2C12CCN(Cc1cccs1)CC2`, the “Percent Effect” value was -5.404%. `Cc1nc(CN2CCOC(Cn3cccn3)C2)no1` (stereo unspecified) was tested, and the “Percent Effect” value was -15.93%. In the case of `Cc1ccc(C(=O)N2CCn3c(COCC4CC4)cnc3C2C)nc1.O=C(O)C(F)(F)F` (stereo unspecified), the “Percent Effect” value was -9.703%. With `CN(C(=O)C1CCOCC1)[C@@H]1CCC[C@@H](N2CCOCC2)[C@@H]1O` the “Percent Effect” value was -10.17%. In the case of `CSc1ccc(CN(CCO)Cc2nccn2C)cc1`, the “Percent Effect” value was -17.8%. `CN(C)C(=O)COCC1CN(Cc2cccs2)Cc2ncn(C)c21.O=C(O)C(F)(F)F.O=C(O)C(F)(F)F` (stereo unspecified) was tested, and the “Percent Effect” value was -34.33%. With `COc1ccc(CNC(Cc2cccs2)c2nc(C)c(C)s2)cc1OC.Cl` (stereo unspecified) the “Percent Effect” value was -4.28%. In the case of `O=C(O)CCC(=O)N1CCC(c2noc3cc(F)ccc23)CC1`, the “Percent Effect” value was 69.92%. In the case of `Cn1ccc(C(=O)N2CCC3(CCN3c3ncccn3)C2)n1.O=C(O)C(F)(F)F` (stereo unspecified), the “Percent Effect” value was 24.82%. In the case of `C[C@]1(O)CN(Cc2ncc[nH]2)CC[C@@H]1Oc1cccc(F)c1`, the “Percent Effect” value was -7.197%. For `Cc1ccc(CN2CCO[C@H]3[C@H](OCc4cccnc4)CC[C@@H]32)o1.O=C(O)C(F)(F)F.O=C(O)C(F)(F)F`, the “Percent Effect” value was 17.99%. In the case of `CN(C)CC(=O)N1CCC2(CCc3cc(-c4cccnc4)ccc32)CC1.O=C(O)C(F)(F)F.O=C(O)C(F)(F)F`, the “Percent Effect” value was 53.15%. With `Cc1ccc(C(=O)N2CC3(CCNCC3)c3cc(Cl)ccc32)cn1.O=C(O)C(F)(F)F.O=C(O)C(F)(F)F` the “Percent Effect” value was 1.032%. `CCOC[C@]12COC[C@H]1CN(Cc1ccc3c(c1)OCO3)C2.O=C(O)C(F)(F)F` was tested, and the “Percent Effect” value was 12.44%. `COCC(=O)N1CCC(=O)N(C2CCCC2)Cc2cc(F)ccc21` was tested, and the “Percent Effect” value was 44.15%. With `Cc1ccccc1C1CCN(CCn2cc(-c3cccc(O)c3)nn2)C1` (stereo unspecified) the “Percent Effect” value was 72.96%. `Cc1cccc(CN2CC[C@@H]3[C@@H]2CCN3C(=O)Cc2ccsc2)n1.O=C(O)C(F)(F)F.O=C(O)C(F)(F)F` was tested, and the “Percent Effect” value was -13.99%. With `Cc1ccc(CN2Cc3nnn(C)c3C(COCc3ccccc3)C2)o1.O=C(O)C(F)(F)F` (stereo unspecified) the “Percent Effect” value was -18.88%. `CCn1cc2c(n1)C(COC)CN(C(=O)c1ccccn1)C2` (stereo unspecified) was tested, and the “Percent Effect” value was -31.72%. For `CCN(CC)c1ncnc2c1CCN(C(=O)Cc1ccccn1)CC2.O=C(O)C(F)(F)F.O=C(O)C(F)(F)F`, the “Percent Effect” value was -18.08%. With `COc1ccccc1Oc1ncccc1CNC(=O)[C@@H](C)NC(C)=O` the “Percent Effect” value was 11.05%. With `Cc1cc(NCc2nnc3n2CCC3)n2nc(C)c(C)c2n1` the “Percent Effect” value was -14.51%. `CNC(=O)CC1CCN(Cc2nc(-c3ccc(SC)cc3)oc2C)CC1` was tested, and the “Percent Effect” value was 1.977%. For `COc1cccc(N2Cc3nc(=O)n(Cc4cccc(F)c4)n3C2=O)c1`, the “Percent Effect” value was 19.15%. With `CC(C)(O)CCc1cccc(C(=O)NCc2cnn3cccnc23)c1` the “Percent Effect” value was -5.166%. For `NC(=O)C(NC(=O)c1ccc(NC2CC2)nc1)c1ccccc1` (stereo unspecified), the “Percent Effect” value was -7.076%. For `CC(C)c1ccc(C(CN)N2CCc3sccc3C2)cc1` (stereo unspecified), the “Percent Effect” value was 92.4%. With `CC(C)Nc1nc(C(=O)Nc2ccccn2)cs1` the “Percent Effect” value was 9.074%. `O=C(NC[C@H]1CC[C@H](c2ccnc3ncnn32)CC1)C1CC1` was tested, and the “Percent Effect” value was 14.38%. In the case of `CCCc1nc(N2CCCCCC2)c2c(n1)c(C)nn2CC`, the “Percent Effect” value was 50.35%. In the case of `COc1ccccc1N1CCN(C(=O)Cn2nc(C)cc2C)CC1(C)C`, the “Percent Effect” value was 8.115%. In the case of `CC1Cc2cc(-c3cncn3CC(=O)NC(C)(C)C)ccc2N1C.Cl` (stereo unspecified), the “Percent Effect” value was -7.03%. With `COCCN(C/C=C/c1ccccc1)Cc1ccccn1` the “Percent Effect” value was 61.37%. With `COCCN(C)C1COC2(CCN(Cc3cccc(F)c3)CC2)C1.O=C(O)C(F)(F)F.O=C(O)C(F)(F)F` (stereo unspecified) the “Percent Effect” value was -38.12%. `COc1cccc(-c2nc(CNCCn3cccn3)cs2)c1` was tested, and the “Percent Effect” value was 90.69%. In the case of `Cc1nc(CN2CCc3ncnc(C)c3CC2)cs1.O=C(O)C(F)(F)F`, the “Percent Effect” value was 2.444%. In the case of `Cc1cnn(CC2CN(Cc3nc(-c4ccsc4)no3)CCO2)c1` (stereo unspecified), the “Percent Effect” value was 77.9%. `Cc1cccc(CN2C[C@@H]3COC[C@]3(CNC(=O)c3ccccc3)C2)n1.O=C(O)C(F)(F)F.O=C(O)C(F)(F)F` was tested, and the “Percent Effect” value was -15.75%. For `Cc1ccc(O[C@@H]2C[C@H]3CN(Cc4nccn4C)CCN3C2)cc1.O=C(O)C(F)(F)F.O=C(O)C(F)(F)F`, the “Percent Effect” value was -24.79%. In the case of `CN(CCCO)Cc1cc(Cl)ccc1OCC(O)CN1CCCCCC1` (stereo unspecified), the “Percent Effect” value was 44.14%. In the case of `O=C(NCCNc1ncccn1)C1CCN(C(=O)NC2CC2)CC1`, the “Percent Effect” value was 12.93%. In the case of `OC(CN1CCN(CC2CC2)CC1)c1ccc(Br)cc1` (stereo unspecified), the “Percent Effect” value was 6.961%. For `Cc1nc(Cc2ccc(F)cc2)cc(C2COCCN2)n1.Cl` (stereo unspecified), the “Percent Effect” value was 12.05%. For `CS(=O)(=O)NC1CCN(C(=O)c2cc3ccccc3s2)C1` (stereo unspecified), the “Percent Effect” value was 0.7353%. For `CN(CCc1cccc2ccccc12)Cc1nc(N)nc(N(C)C)n1`, the “Percent Effect” value was 75.75%. For `Cc1nc2ccccc2nc1CN1CCCC1Cn1cncn1` (stereo unspecified), the “Percent Effect” value was 3.442%. For `CCN(CCn1c(=O)oc2ccccc21)CC1CCOCC1`, the “Percent Effect” value was 86.99%. In the case of `c1ccc(CN2C[C@H]3CC[C@@H]2CN(Cc2nnc(C4CC4)o2)C3)cc1`, the “Percent Effect” value was -5.775%. In the case of `Cc1cnn(C2CN(Cc3noc(-c4ccccc4)n3)C2)c1`, the “Percent Effect” value was 31.69%. In the case of `O=C(O)C(F)(F)F.O=C(c1ccc(F)cc1)N1C[C@@H]2COC[C@]2(COc2cccnc2)C1`, the “Percent Effect” value was 37.91%. In the case of `Cc1nc(NCc2noc(C3CCCO3)n2)c2ccsc2n1` (stereo unspecified), the “Percent Effect” value was 12.93%. In the case of `CN(C)C(C(=O)N1CCC(N2CCSCC2)CC1)c1ccccc1F` (stereo unspecified), the “Percent Effect” value was 64.18%. In the case of `Cc1nc(CN2C(=O)CCC23CCN(Cc2ccoc2)CC3)cs1.O=C(O)C(F)(F)F.O=C(O)C(F)(F)F`, the “Percent Effect” value was -26.87%. For `Cc1ncsc1C(=O)NCc1ccnc(OCC(F)(F)F)c1`, the “Percent Effect” value was -36.25%. In the case of `CC(C)CS(=O)(=O)N1C[C@H]2C[C@H](C(=O)N(C)C)[C@@H](C1)O2`, the “Percent Effect” value was 1.328%. With `c1cncc(O[C@H]2COCCN(Cc3c[nH]c4ccccc34)C2)c1` the “Percent Effect” value was 58.82%. `CCN1C(=O)CC(N(C)Cc2nc3ccccc3c(=O)[nH]2)C1=O` (stereo unspecified) was tested, and the “Percent Effect” value was 16.93%. `Cc1cc(-n2cnnn2)n2ncnc2n1` was tested, and the “Percent Effect” value was -4.919%. In the case of `Cc1nc2ccccc2nc1CN1CCCCC1Cn1cccn1` (stereo unspecified), the “Percent Effect” value was 5.148%. `Cc1cnn(CCNCc2csc(-c3ncccn3)n2)c1` was tested, and the “Percent Effect” value was -10.75%. For `c1ccc(-c2cc(CN3C[C@H]4CC[C@H]3C4)on2)cc1`, the “Percent Effect” value was 7.341%. In the case of `Cc1cc(NCc2cccc(C#N)c2)ccc1Br`, the “Percent Effect” value was -0.9935%. `Cc1ccc(CNC(c2ccccc2)c2nccn2C)cc1.Cl` (stereo unspecified) was tested, and the “Percent Effect” value was 106.1%. With `O=S(=O)(CCN1CCOC(Cn2cccn2)C1)c1ccccc1` (stereo unspecified) the “Percent Effect” value was 6.109%. With `CCN(Cc1noc(C)n1)C(=O)CCn1c(C)cc2ccccc21` the “Percent Effect” value was 72.72%. With `O=C(O)C(F)(F)F.O=C(c1cccc(F)c1)N1C[C@H]2CN(Cc3ccccn3)C[C@H]2C1` the “Percent Effect” value was -10.41%. In the case of `CN(CCc1ccncc1)Cc1nccn1Cc1ccccc1`, the “Percent Effect” value was 9.887%. In the case of `O=C(O)C(F)(F)F.O=C(O)C(F)(F)F.c1cnc(N2CC3(CCN(Cc4cccnc4)C3)C2)nc1`, the “Percent Effect” value was -26.88%. With `CN(C)C(C(=O)Nc1nccs1)c1c(F)cccc1Cl` (stereo unspecified) the “Percent Effect” value was 71.6%. `C=C1C(C)(C)[C@H]2CC[C@]1(C(=O)N1CCC(n3cc(CCO)nn3)CC1)C2` was tested, and the “Percent Effect” value was -7.185%. For `O=C(O)C(F)(F)F.O=C(O)C(F)(F)F.c1cc(-c2ccc3nc(C4CCN(CC5CC5)CC4)nn3c2)ccn1`, the “Percent Effect” value was -27.27%. For `COCC(=O)NC1CC2(CCN(CCN(C)C)CC2)c2ccccc21` (stereo unspecified), the “Percent Effect” value was 10.28%. In the case of `CCn1ncc(-c2cc(C(F)(F)F)nc(N3CCC(N)CC3)n2)c1C`, the “Percent Effect” value was 23.29%. For `CN(C)C(C(=O)N1CCCC1)c1ccccc1F` (stereo unspecified), the “Percent Effect” value was 12.45%. For `CCn1ncc2c1C(COC)CN(c1ncc(F)cn1)C2.O=C(O)C(F)(F)F.O=C(O)C(F)(F)F` (stereo unspecified), the “Percent Effect” value was 55.18%. In the case of `CN(C)S(=O)(=O)NCc1nc(-c2cccc(F)c2)c(-c2ccccn2)[nH]1`, the “Percent Effect” value was 62.81%. `O=C(O)C(F)(F)F.O=C(O)C(F)(F)F.O=C1Nc2ccccc2C12CCN(Cc1ccccn1)CC2` was tested, and the “Percent Effect” value was -17.02%. In the case of `O=C(C1CC=CC1)N1CCC2(CCN(Cc3ccccn3)C2=O)C1.O=C(O)C(F)(F)F` (stereo unspecified), the “Percent Effect” value was -18.77%. With `Cc1nn(C)c(Cl)c1CNCc1cccnc1N1CCN(C)CC1.Cl` the “Percent Effect” value was -22.17%. `CCCc1noc(CCC(=O)NC(C)c2nnc3n2CCCCC3)n1` (stereo unspecified) was tested, and the “Percent Effect” value was -4.52%. In the case of `CCOC(C)C(=O)NCCNS(C)(=O)=O` (stereo unspecified), the “Percent Effect” value was 69.12%. In the case of `O=S(=O)(Cc1nc(C2CC2)no1)c1cc(F)ccc1F`, the “Percent Effect” value was 12.65%. `CN(Cc1noc(C2CC2)n1)C1CCN(Cc2ccc(F)c(F)c2)C1` (stereo unspecified) was tested, and the “Percent Effect” value was -5.311%. `CN1CCC(c2nnc3ccc(C(=O)NC4CCCC4)cn23)C1.O=C(O)C(F)(F)F` (stereo unspecified) was tested, and the “Percent Effect” value was -23.72%. With `c1cnnc(N2CCCC2CNc2nc3ccccc3o2)c1` (stereo unspecified) the “Percent Effect” value was -7.44%. With `CCc1n[nH]c(C(=O)NCCn2nccc2C)c1C` the “Percent Effect” value was 66.56%.
